Measurements taken from PubChem BioAssay.
Active and inactive are the calls of the source.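 How the source made its calls: active means inhibition over a set limit, the all-compound mean plus 3 SD, in both replicate runs; inconclusive means over that limit in just one replicate run; inactive means at or under that limit in both runs.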

Test: RAM pathway blockade in budding yeast – dse1pr::URA3 reporter, 5-FOA selection, pilot screen (AID 869);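 further: 0% = DMSO wells with no growth and 100% = 10 µM 1-NA-PP1 with full growth; RAM network block rescues cells from 5-FOA so hits raise OD615 growth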
Conditions: S. cerevisiae dse1pr::URA3 5-FOA growth, OD615, 2 d; at 10 µM; hits give high values; strain carries analog-sensitive mutant Cbk1 kinase

| SMILES | inhibition |
| --- | --- |
| CSc1nnc2c(n1)OC(c1ccc(C(=O)O)cc1)N(C(C)=O)c1ccccc1-2 (centres undefined) | 1.57% (inactive) |
| CC(C)CNC1=CC(=O)CC(c2ccco2)C1 (centres undefined) | 1.17% (inactive) |
| CCOC(=O)c1ccc2nc(NC(=O)C(C)C)sc2c1 | 1.98% (inactive) |
| CCCOC(=O)C1=C(C)NC2=C(C(=O)CC(C)(C)C2)C1c1ccc(N(C)C)cc1 (centres undefined) | -0.505% (inactive) |
| CCOC(=O)N1CCN(C(=O)Cn2ncc3ccccc32)CC1 | 3.38% (inactive) |
| O=C(NC(Nc1ncccn1)C(=O)c1ccccc1)c1ccccc1 (centres undefined) | -0.25% (inactive) |
| CCCCn1c(CCNC(=O)CC)nc2ccccc21 | 1.86% (inactive) |
| CCOC(=O)N1CCN(C(=O)CCSc2ccccc2)CC1 | 0.07% (inactive) |
| O=C(Nc1nc2c(Cl)ccc(Cl)c2s1)c1ccco1 | 1.41% (inactive) |
| O=C(CSCC(=O)N1CCOCC1)Nc1ccccc1 | 0.42% (inactive) |
| CCOC(=O)CSc1nnc(Cn2c(=O)sc3ccccc32)n1-c1ccccc1C | 2.26% (inactive) |
| CC1(C)CC(=O)c2sc(NC(=O)CN3C(=O)CCC3=O)nc2C1 | 0.685% (inactive) |
| Cc1cc(NC(=O)NC2(C(F)(F)F)Oc3ccc(Cl)cc3O2)no1 (centres undefined) | 3.26% (inactive) |
| CN1CCN(CCCNC(=O)c2ccc3c(c2)N(Cc2ccccc2)CCS3)CC1 | 0.9% (inactive) |
| O=C(NC(O)C(=O)c1ccccc1)c1cccs1 (centres undefined) | 1.66% (inactive) |
| Cc1ccc(-c2nc(CS(=O)(=O)CC(=O)N3CCc4ccccc4C3)c(C)o2)cc1 | 0.555% (inactive) |
| COc1ccccc1N1CSC2=C(C#N)C(c3ccc(SC)cc3)CC(=O)N2C1 (centres undefined) | 1.7% (inactive) |
| COc1ccc(Cl)cc1C(=O)N(Cc1nc(-c2cccc(C)c2)no1)C(C)C | 2.31% (inactive) |
| CCOc1cccc(C(=O)Nc2cccc(-c3nnc(-c4ccccc4)o3)c2)c1 | 0.02% (inactive) |
| CC1C(c2ccccc2)=[N+]([O-])C2(CCCC2)N1O (centres undefined) | 1.53% (inactive) |
| CC(=O)c1cccc(NC(=O)C2CCCC2)c1 | 1.08% (inactive) |
| O=C(NCCN1CCCCC1)c1ccc2c(c1)OCCO2 | 1.86% (inactive) |
| O=C(NCc1ccco1)C1CCN(S(=O)(=O)c2cccc3cccnc23)CC1 | 2.12% (inactive) |
| CCSC1=C(C#N)C(c2ccccc2C)CC(=O)N1 (centres undefined) | 1.98% (inactive) |
